The source made the active and inactive calls. Rule for the calls: active = hit-call score of the fitted dose curve at least 0.9, where 1 is the maximum; inactive = score below 0.9.

This experiment in a line: ATG_M_06_CIS: Attagene CIS-FACTORIAL HepG2 Assay for M06 Transcription Factor (Internal Marker) (AID 2282950). The conditions noted are these: HepG2 Attagene CIS-FACTORIAL M06 internal marker reporter; actives raise or lower the signal. As for the experimental part: ATG_CIS is a cell-based, multiplexed-readout assay that uses HepG2, a human liver cell line, with measurements taken at 24 hours after chemical dosing in a 24-well plate.ATG_M_06_CIS is one of 52 assay component(s) measured or calculated from the ATG_CIS assay. It is designed to make measurements of mRNA induction, a form of inducible reporter, as detected with fluorescence intensity signals by Reverse transcription polymerase chain reaction (RT-PCR) and Capillary electrophoresis technology.Data from the assay component ATG_M_06_CIS was analyzed into 1 assay endpoint. This assay endpoint, ATG_M_06_CIS, was analyzed with bidirectional fitting relative to DMSO as the negative control and baseline of activity. Using a type of inducible reporter, measures of mRNA for gain or loss-of-signal activity can be used to understand the background control at the transcription factor-level as they relate to the gene . Furthermore, this assay endpoint can be referred to as a secondary readout, because this assay has produced multiple assay endpoints where this one serves a background control function. To generalize the intended target to other relatable targets, this assay endpoint is annotated to the background measurement intended target family, where the subfamily is internal marker.
Human liver HepG2 cells are transiently transfected with multiple reporter transcription units (MRTUs) in 6-well plates using FuGene 6 reagent (Roche; 3 ml FuGene/1 mg DNA). The MRTU constructs are regulated by a cis-regulating element (promoter). […] A major difference between the CIS and TRANS system is that in CIS activities of endogenous TFs are measured, whereas the TRANS assay evaluates changes in activities of exogenous, chimeric NR-Gal4 proteins. […] At the end of 24 hour incubation, total RNA was isolated using TriZol reagent (Invitrogen). The isolated RNA is then reverse-transcribed using oligo(dT) primer and Mo-MLV reverse transcriptase (Invitrogen) with DNAse I (Ambion) treatment for 30 min. The one-tenth of the produced cDNA was amplified by PCR using Taq DNA polymerase (Invitrogen) and two reporter sequence-specific primers. The PCR products were fluorescently labeled by primer extension with 6-arboxyfluorescein (6-FAM) 5'-labeled reporter sequence-specific primer (2 min at 95 C, 20 s at 68 C and 10 min at 72 C) and these products were digested with 5U of HpaI (New England Biolabs) for 2h at 37 C. The fragments were purified using Qiaquick PCR columns (Qiagen), analyzed on an ABI 3130xL genetic analyzer (Applied Biosystems) with peak positions identified by using a set of X-rhodamine (ROX)-labeled MapMarker1000 molecular weight standards (BioVentures). The raw capillary electrophoresis data was processed using Attagraph software (Attagene).
As for `CCCCCCCCCOC(C)=O`, the compound was classed as inactive. To `CC(=O)Nc1ccccc1O` belongs “inactive”; to `N#Cc1ccccc1`, “inactive”. To `O=C1O[C@@H]2[C@@H](O)[C@H](O)O[C@@H]2[C@H]1O` belongs “inactive”. As for `CCN(CC)c1ccc2c(-c3ccccc3C(=O)O)c3ccc(=[N+](CC)CC)cc-3oc2c1`, the call was inactive.

Take `CCCC/C=C\CCCCCCCCCC=O`: the call was inactive. To `CCCCCCCCCCCCOCCO` belongs “inactive”; to `Nc1cc(N)cc(C(=O)O)c1`, “inactive”; to `CC(C)[C@@H]1CC[C@@H](C)CC1=O`, “inactive”. For `CCCCCCOC(=O)CCCCC`, the compound was classed as inactive. Regarding `Clc1nc(C(Cl)(Cl)Cl)c(Cl)c(Cl)c1Cl`, the compound was classed as inactive. On to `C[C@H]1C[C@@H]2[C@H]([C@@H](O)C[C@@]3(C)[C@H]2CC[C@]3(O)C(=O)CO)[C@@]2(C)C=CC(=O)C=C12`, for which the result was inactive. With `CC(=O)[O][Al][O]C(C)=O`, the compound was called inactive. The result for `O=C(O)CCCCCCCC(=O)O` reads “inactive”; that for `OC[C@H]1O[C@H](O[C@]2(CCl)O[C@H](CCl)[C@@H](O)[C@@H]2O)[C@H](O)[C@@H](O)[C@H]1Cl`, “inactive”; that for `NC(N)=NC(=O)c1nc(Cl)c(N)nc1N`, “inactive”.

As to `CC(O)C(C)O` (stereo not given), the result was inactive.

With `OCc1cccnc1`, the result was inactive. For `CC(C)(COC(=O)c1ccccc1)COC(=O)c1ccccc1`, the call was inactive. Regarding `Cc1ccc(C=O)cc1`, the call was inactive. Take `OCC(CO)(CO)COCC(CO)(CO)CO`: the compound was called inactive. The result for `CC1COc2ccccc2N1C(=O)C(Cl)Cl` (stereo not given) reads “inactive”. The result for `O=c1[nH]c(=O)n([C@H]2CCCO2)cc1F` reads “inactive”; that for `O=C=NC1CCC(CC2CCC(N=C=O)CC2)CC1` (stereo not given), “inactive”. To `Nc1cc(Cl)c(O)c(Cl)c1` belongs “inactive”; to `CNCCCC12CCC(c3ccccc31)c1ccccc12`, “inactive”; to `CC(CN1c2ccccc2Sc2ccccc21)N(C)C` (stereo not given), “inactive”. Consider `C=C[Si](OCC)(OCC)OCC`, for which the outcome was inactive.

`CCC(C(=O)NC(N)=O)c1ccccc1` (stereo not given): the compound was called inactive.

On to `C#C[C@]1(O)CC[C@H]2[C@@H]3CCC4=Cc5oncc5C[C@]4(C)[C@H]3CC[C@@]21C`, for which the result was inactive.

Regarding `C=C(C)C(=O)O[C@H]1C[C@@H]2CC[C@@]1(C)C2(C)C`, the call was inactive.

For the compound `Nc1ccc(S(=O)(=O)O)c(N)c1`, the compound was called inactive. To `O=Cc1ccc(F)cc1` belongs “inactive”.

`C=CCOc1nc(OCC=C)nc(OCC=C)n1`: the outcome was inactive. For `CC(C)C[C@H]1C(=O)N2CCC[C@H]2[C@]2(O)O[C@](NC(=O)[C@@H]3C=C4c5cccc6[nH]c(Br)c(c56)C[C@H]4N(C)C3)(C(C)C)C(=O)N12`, the result was inactive.

Consider `CC(C)=CCCC(C)CC=O` (stereo not given), for which the call was inactive. The result for `CC1CCC(C(C)CS)CC1S` (stereo not given) reads “inactive”. Turning to `[Ca+2]`, the compound was classed as inactive. To `COc1cc(C=O)ccc1OC(=O)C(C)C` belongs “inactive”. The result for `NNc1nc(-c2ccc(N)cc2)cs1` reads “inactive”.

Source of the values: PubChem BioAssay (EPA / NIEHS).
